Screen size: about 1,300 compounds; fewer than 10 were called active. Another 9% or so got no clear call; they are omitted. Calls follow the shape of the dose curve; as a rule, active = well fitted curve in the direction sought with a large enough effect; inconclusive = small, poorly fitted or top-dose-only effect, or another doubt; inactive = no such curve, though single readings can be large or run the other way. Not all results are given here. A call without a number means that no potency is given here.

Results on 65 molecules are retold here after PubChem BioAssay AID602441 (National Center for Advancing Translational Sciences (NCATS), 2012).
Potency is read from the fitted curve at half-maximal effect.

This experiment can be described thus: qHTS for antagonists of the Thyroid Stimulation Hormone Receptor: Hit Validation in Parental Cell Line. The settings on record: parental HEK293 cells lacking TSHR, counter-screen; series mostly up to 56.9 µM. The source says:
The thyroid-stimulating hormone receptor (TSHR) is a member of the 7 trans-membrane-spanning receptor (7TMR) family of cell surface receptors. TSHR-mediated hyperthyroidism is important in thyroid pathology. The development of small molecule antagonists of TSHR may lead to therapeutic approaches for TSHR-mediated hyperthyroidism caused by constitutively activating mutations or stimulating auto-antibodies associated with Graves' disease. Graves' disease is the leading cause of hyperthyroidism and is caused by autoantibodies that stimulate TSHR (TsAbs) causing thyroid growth and unregulated overproduction of thyroid hormones and existing treatments have liabilities (agranulocytosis). In addition, TSHRs are known to be expressed in multiple extrathyroidal tissues including bone, brain, kidney, testis, fat and cells of the immune system but the role of the TSHR in these tissues is not clear. Therefore, TSHR antagonists/inverse agonists could be used as probes of extrathyroidal TSHR function. Finally, TSHR inverse agonists, which are a subclass of antagonists that inhibit agonist-independent (or basal or constitutive) TSHR signaling, could be used to inhibit TSH-independent signaling in patients with recurrent or metastatic thyroid cancer who are receiving thyroid hormone to suppress TSH.
In collaboration between scientist from the NCGC and the NIDDK, a miniaturized HTRF high-throughput screen was developed. It's a cell based assay, where an anti cAMP antibody contains a fluorescent cryptate tag (excitation 337 nm; emission 620 nm) and the acceptor is cAMP-d2 (excitation 620 nm; emission 665 nm). When antibody and cAMP-d2 interact and are excited by a 337 nm light, a FRET occurs resulting in emission at 665 nm. The assay is competition between cAMP-d2 and cAMP (from the cell lysate). The homogeneous protocol allows for one step dispense after stimulation that is automation friendly. This is a hit validation assay in a counterscreen using parental HEK 293 cells lines.
NIH Chemical Genomics Center [NCGC]
NIH Molecular Libraries Probe Centers Network [MLPCN]
Assay Provider: Marvin Gershengorn, NIDDK
An anti cAMP antibody contains a fluorescent cryptate tag (excitation 337 nm; emission 620 nm) and the acceptor is cAMP-d2 (excitation 620 nm; emission 665 nm). When antibody and cAMP-d2 interact and are excited by a 337 nm light, a FRET occurs resulting in emission at 665 nm. The assay is competition between cAMP-d2 and cAMP (from the cell lysate). The homogeneous protocol allows for one step dispense after stimulation that is automation friendly. This assay uses parental HEK-EM 293 cells
Regarding `O=C(Nc1nc(-c2cccs2)cs1)c1ccc(S(=O)(=O)N2CCCCC2)cc1`, the Potency entry is “inactive”. The entry for `Cc1ccc(S(=O)(=O)/N=C2/NC(=O)/C(=C\c3cc(Br)cc(Br)c3O)S2)cc1` is “inactive”. On to `Cc1c(Nc2cc(Cl)c3nonc3c2[N+](=O)[O-])c(=O)n(-c2ccccc2)n1C`, for which the Potency result is “inactive”. Turning to `CC1CC(C)CN(C(=O)c2ccc3c(=O)n(Cc4ccc5c(c4)OCO5)c(=S)[nH]c3c2)C1` (stereo not given), the Potency result was “inactive”. The entry for `O=S(=O)(NCc1csc(-c2ccccc2)n1)c1ccc(Cl)s1` is “inactive”; for `CCOC(=O)c1sc(NC(=O)c2cc(-c3ccccc3C)nc3ccccc23)c(C#N)c1C` it is “inactive”; for `CCN(CC)S(=O)(=O)c1cccc(C(=O)/C=C2/N(C)c3ccccc3C2(C)C)c1` it is “inactive”. As to `CCOC(=O)c1cc(C(=O)Nc2sc3c(c2C#N)CCCC3)nn1C`, the Potency result was “inactive”.

Turning to `O=C(Cn1cnc2ccccc21)Nc1ccc2c(c1)OCCCO2`, the Potency result was “inactive”. Under `O=C(COc1ccc(Cl)cc1Cl)Nc1ccc(C(=O)Nc2ccccc2C(=O)O)cc1` stands “inactive”. Under `CC(=O)c1ccc(N2CCN(C(=S)Nc3ccc(Oc4ccccc4)cc3)CC2)cc1` stands “inactive”; under `CCN(CC)c1ccc2nc3ccccc3[n+](CC)c2c1`, 13.5 µM (active).

On to `Cc1cc(=O)[nH]c(SCC(=O)Nc2ccc(Br)cc2)c1C#N`, for which the Potency entry was “inactive”. Consider `COc1ccc2ccccc2c1/C=N/NC(=O)c1nnn(-c2nonc2N)c1C(C)C`, for which the Potency entry is “inactive”. Turning to `COc1cccc(-c2nc(CS(=O)(=O)CC(=O)NC3CCCCCC3)c(C)o2)c1`, the Potency result is “inactive”. Under `Cc1ccc(CN2CCc3c(OCc4ccc(F)cc4)cccc3C2=O)cc1` stands “inactive”; under `CN(C)c1ccc(/C=C/c2cc[n+](C)cc2)cc1`, “inactive”. As to `Cc1nn(CCCC(=O)Nc2cc(Oc3ccccc3)cc([N+](=O)[O-])c2)c(C)c1[N+](=O)[O-]`, the Potency entry is “inactive”. Under `CC(C)C(c1nnnn1Cc1ccco1)N1CCN(c2nc3ccccc3s2)CC1` (stereo not given) stands “inactive”; under `CCOc1ccc(-c2csc(/C(C#N)=C\c3ccc(O)c([N+](=O)[O-])c3)n2)cc1`, “inactive”. The entry for `N#Cc1ccc(CN2CCN(C(=O)c3ccc(S(=O)(=O)N4CCCCCC4)cc3)CC2)cc1` is “inactive”. Take `O=C(CN1C(=O)c2ccccc2S1(=O)=O)NCCSCc1cccc(Cl)c1`: the Potency entry was “inactive”. Under `CCCCc1c(C)nc2nc(SCc3ccc(Cl)cc3)[nH]n2c1=O` stands “inactive”; under `O=C(O)c1cccc(NC2=C(Cl)C(=O)c3ccccc3C2=O)c1`, “inactive”.

With `O=[N+]([O-])c1ccc(S(=O)(=O)c2ccccc2)nc1`, the Potency entry is “inactive”. In the case of `O=C(Nc1nnc(C(F)(F)F)s1)c1ccc(Br)s1`, the Potency result is “inactive”.

Regarding `O=C(Nc1nc(-c2ccc(S(=O)(=O)N3CCCCCC3)cc2)cs1)c1ccccc1`, the Potency entry is “inactive”. The figure for `CC[n+]1ccc(/C=C/c2ccc(N(C)C)cc2)c2ccccc21` is 26.9 µM (active); for `COCC(C)n1c(COc2ccccc2F)nnc1SCc1c(C)noc1C` (stereo not given) it is “inactive”; for `N#Cc1c(C(F)(F)F)cc(-c2ccc(Cl)cc2)[nH]c1=O` it is “inactive”. The entry for `Clc1cc(Cl)c(OCc2nc(-c3ccccn3)no2)cc1Cl` is “inactive”; for `O=C(COc1ccccc1/C=C1\SC(=S)NC1=O)Nc1ccc(F)cc1` it is “inactive”; for `COc1ccc(NS(=O)(=O)c2cccc(NC(=O)C3=NN(c4ccccc4)C(=O)CC3)c2)cc1` it is “inactive”. Consider `Cc1ccc(OCc2cc(C(=O)NC3CCCCC3)no2)cn1`, for which the Potency result is “inactive”. With `O=C(Cn1nc(Cc2cccnc2)c2ccccc2c1=O)NCC1COc2ccccc2O1` (stereo not given), the Potency result is “inactive”. Under `Cc1cc(NC(=O)c2cccc(S(=O)(=O)N3CCOCC3)c2)c2ccccc2n1` stands “inactive”; under `CCCCCC/C(C)=C1/SC(=S)NC1=O`, “inactive”; under `O=c1cc(C(F)(F)F)[nH]c2ccc(OC(F)(F)F)cc12`, “inactive”.

As for `Cc1ccc2nc(NC(=O)C3CCN(S(=O)(=O)c4cc([N+](=O)[O-])ccc4Cl)CC3)sc2c1`, the Potency result is “inactive”.

With `COc1ccc(OC)c2c1C(=O)C(Cl)=C(Cl)C2=O`, the Potency entry was “inactive”. For the molecule `Cc1ccc(OC(F)F)c(NC(=O)Nc2cccc(C(F)(F)F)c2)c1`, the Potency entry is “inactive”. Turning to `CSc1cnn(Cc2ccccc2)c(=O)c1SCc1ccccc1`, the Potency entry was “inactive”. On to `N#CC(C#N)=NNc1ccc(S(=O)(=O)N2CCCCC2)cc1`, for which the Potency entry was “inactive”. The entry for `O=C(Nc1ccc(N=Nc2ccccc2)cc1)c1ccccc1Cl` is “inactive”. As for `C=CCN1C(=O)C(Cc2ccc(OC)cc2)S/C1=N/N=C/c1ccco1` (stereo not given), the Potency result was “inactive”. The entry for `COc1cccc(CN(C)C(=O)c2ccc(Oc3ccccc3)cc2)c1OC` is “inactive”; for `CS(=O)(=O)c1ccc(C(=O)OCC(=O)NC(=O)C2CCCCC2)cc1[N+](=O)[O-]` it is “inactive”. Under `Cn1c2c(c(=O)n(C)c1=O)C(C(F)(F)F)(C(F)(F)F)N=C(c1ccc(Cl)cc1)N2` stands “inactive”; under `COc1ccc(-c2c(C(F)(F)F)[nH]n3c(=O)cc(-c4ccccc4)nc23)cc1`, “inactive”.

Take `O=C(Nc1cccc(S(=O)(=O)N2CCCCC2)c1)c1ccc2c(=O)n3c(nc2c1)CCCCC3`: the Potency entry is “inactive”.

For `COc1cccc(C(=O)Nc2ccc(NC(=O)C3CCCCC3)nc2)c1`, the Potency entry was “inactive”.

In the case of `Cc1ccc(NC(=O)C(C)c2ccc(-c3ccccc3)c(F)c2)cc1` (stereo not given), the Potency entry is “inactive”. On to `CCCc1ccc(-c2c(C)sc(NC(=O)c3ccnn3C)c2C#N)cc1`, for which the Potency entry is “inactive”. The entry for `CN(c1ccc(OCC(=O)Nc2nc3ccccc3s2)cc1)S(=O)(=O)c1ccccc1` is “inactive”; for `CN(C)S(=O)(=O)Oc1cccc(C(=O)Nc2ccc(Cl)c(Cl)c2)c1` it is “inactive”; for `CCCC(=O)OCCNc1cc(Sc2nc3ccccc3[nH]2)c2nonc2c1[N+](=O)[O-]` it is “inactive”. The entry for `CC1CCCCN1C(=O)CSCC(=O)Nc1nc(-c2cccs2)cs1` (stereo not given) is “inactive”; for `COc1ccc(Cn2nnnc2C(C(C)C)N2CCN(c3ccccc3OC)CC2)cc1` (stereo not given) it is “inactive”; for `COc1ccc(CNC(=O)C(c2ccco2)N(C(=O)c2snc(C(N)=O)c2N)c2cccc(OC)c2)cc1` (stereo not given) it is “inactive”. Under `CCCOc1ccc(CSc2nc3ccccc3[nH]2)cc1` stands “inactive”.

Turning to `CC(CNC(=O)c1cc(COc2ccc3ncccc3c2)on1)c1ccccc1` (stereo not given), the Potency entry was “inactive”. The entry for `CC(NC(=O)c1ccc([N+](=O)[O-])o1)C1CC2CCC1C2` (stereo not given) is “inactive”. The entry for `CC(C)(C)c1cc2nc3c(c(=O)n2[nH]1)CN(Cc1ccccc1)C3=O` is “inactive”; for `Cc1cccc(NC(=O)C2C3CCC4C(CCC32)C4(Cl)Cl)c1` (stereo not given) it is “inactive”. For the molecule `Cc1ccc(/C=C/C(=O)Nc2ccc(Oc3ccccc3)cc2)o1`, the Potency result is “inactive”.
